Source: PubChem (The Scripps Research Institute Molecular Screening Center)
PME-1 primary – PME-1 (human) inhibition | inhibition, % at 5.9 µM | 320,000 tested, 0.53% active | recombinant PME-1, FP-Rh probe fluorescence polarization | Q9Y570;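 active = inhibition above the campaign mean of all compounds plus 3 SD, cut at about 26% in these data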;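 also: competitive labeling of PME-1 active site by serine hydrolase directed probe; 0% = PME-1 with DMSO and 100% = wells lacking PME-1 enzyme; inhibitors block probe labeling so polarization falls and inhibition rises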
Target sequence (Q9Y570 whole entry, looked up): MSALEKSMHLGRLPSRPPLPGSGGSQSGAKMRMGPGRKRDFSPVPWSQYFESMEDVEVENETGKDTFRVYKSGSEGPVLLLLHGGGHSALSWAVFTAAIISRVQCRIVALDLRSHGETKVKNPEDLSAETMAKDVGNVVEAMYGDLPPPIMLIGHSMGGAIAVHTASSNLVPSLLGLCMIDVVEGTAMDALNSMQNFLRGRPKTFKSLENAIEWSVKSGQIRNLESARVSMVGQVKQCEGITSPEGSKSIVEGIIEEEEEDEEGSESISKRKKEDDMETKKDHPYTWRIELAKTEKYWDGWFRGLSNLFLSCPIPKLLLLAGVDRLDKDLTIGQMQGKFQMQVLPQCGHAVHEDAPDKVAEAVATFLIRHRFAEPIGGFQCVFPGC
PREPL inh – inhibitors of human prolyl oligopeptidase-like enzyme PREPL; recombinant PREPL, fluorescence polarization activity-based probe; 320,000 tested, 0.68% active; inhibition, % at 5.96 µM; Q4J6C6; AID 2751;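 also: 0% = enzyme with DMSO and 100% = wells lacking enzyme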
LYPLA1 counter – counter-screen for PME1 inhibitors: inhibitors of human LYPLA1. recombinant LYPLA1, FP-Rh probe fluorescence polarization. inhibition, % at 5.9 µM. 320,000 tested, 0.16% active;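 active = inhibition above the mean of all tested compounds plus 3 SD, set per campaign, cut at about 14% in these data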;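 also: inhibitors block serine hydrolase probe labeling of LYPLA1 so polarization falls; 0% = enzyme with DMSO and 100% = wells lacking LYPLA1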
GSTO1 counter – blocks human GSTO1 in RBBP9 counter-screen; recombinant GSTO1, activity-based probe fluorescence polarization; inhibition, % at 5.96 µM; 300,000 tested, 1.1% active; P78417;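 active = inhibition above the campaign mean inhibition plus 3 SD, cut at about 35% in these data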;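 also: 0% = GSTO1-1 with DMSO and 100% = wells lacking GSTO1-1 enzyme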
Fam108B inh – Fam108B inhibition, counter-screen for RBBP9 inhibitors; recombinant Fam108B, FP-Rh probe fluorescence polarization; inhibition, % at 9.51 µM; 300,000 tested, 0.33% active; AID 1947;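 active = inhibition above the screen mean inhibition plus 3 SD, computed separately per campaign, cut at about 18% in these data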;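 also: inhibitors lower polarization as less probe binds the enzyme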
LYPLA2 inh – counter-screen for PME1 inhibitors: inhibitors of human LYPLA2. AID 2177. recombinant LYPLA2, FP-Rh probe fluorescence polarization. inhibition, % at 5.9 µM. 320,000 tested, 0.38% active. O95372;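 active = inhibition above the screen-wide mean plus 3 SD, limit set per campaign, cut at about 26% in these data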;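 also: 0% = LYPLA2 with DMSO and 100% = wells lacking LYPLA2 enzyme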
Target sequence (O95372 whole entry, looked up): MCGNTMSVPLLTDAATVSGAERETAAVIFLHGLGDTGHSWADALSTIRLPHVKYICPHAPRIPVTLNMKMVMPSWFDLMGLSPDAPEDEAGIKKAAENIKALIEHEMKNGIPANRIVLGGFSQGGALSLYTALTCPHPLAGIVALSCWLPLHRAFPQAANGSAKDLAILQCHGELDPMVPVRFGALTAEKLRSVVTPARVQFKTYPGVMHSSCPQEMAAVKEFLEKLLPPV
LYPLA2 confirm – counter-screen for PME1 inhibitors: confirmation of human LYPLA2 inhibitors | shares compounds with LYPLA2 inh | recombinant LYPLA2, FP-Rh probe fluorescence polarization | inhibition, % at 5.9 µM | 1,100 tested, 72% active | AID 2232;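 active = mean inhibition across replicates above the hit cutoff set in the primary screen, cut at about 26% in these data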;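 also: blocked labeling of the enzyme by serine hydrolase FP-Rh probe lowers polarization; 0% = enzyme with DMSO and 100% = wells lacking LYPLA2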
LYPLA2 ABPP – blocks human acyl-protein thioesterase 2 in gel ABPP. shares compounds with LYPLA2 inh. rhLYPLA2 in mouse brain proteome, gel ABPP FP-Rh. inhibition, % at 20 µM. 150 tested, 30% active. AID 652029;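 active = inhibition of LYPLA2 enzyme probe labeling above about 50%, limit read from the data; inactive = inhibition below that limit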;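 also: loss of FP-Rh probe labeling of the LYPLA2 gel band measured as band density; 0% = DMSO only control band and 100% = blank gel background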
PREPL confirm – human PREPL inhibition, confirmation; shares compounds with PREPL inh; recombinant PREPL, fluorescence polarization activity probe; inhibition, % at 5.96 µM; 2,000 tested, 67% active;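 also: 0% = protein with DMSO and 100% = wells lacking protein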
* hit, by the source's call; x = not tested or not shown. Only some compounds are listed: those with a hit (about 1.9% of all), similar ones and a draw of the others. Rule as the data show it, unless noted: active = inhibition above about 43%; inactive = the rest.

SMILES | PME-1 primary | PREPL inh | LYPLA1 counter | GSTO1 counter | Fam108B inh | LYPLA2 inh | PREPL confirm | others
CC(=O)N1CCN(c2ccc(NCc3ccc(C)cc3)cc2)CC1 | -1 | 74* | 1 | 5 | 0 | 5 | 46*
NC(=O)[C@@H]1CCCNc2c(I)cc([N+](=O)[O-])cc2C(=O)N[C@@H](CCCN=C(N)N)C(=O)N[C@@H](CCCN=C(N)N)C(=O)N1 | 0 | 61* | 1 | 1 | 2 | 10 | 59*
O=C1N[C@@H](c2ccccc2)COC(=O)[C@H](Cc2ccc(F)cc2)CC/C=C/C[C@@H]1CC(=O)N(CCO)Cc1ccccc1 | x | 57* | x | x | x | x | 46*
CSCCC(NC(=O)CCNC(=O)c1ccccc1Cl)c1nc2ccccc2[nH]1 (stereo not given) | 1 | 1 | -4 | x | x | -4 | x
CCOC(=O)c1sc(NC(=O)CSc2nccn2C)nc1C | 1 | 1 | -2 | 6 | -1 | 2 | x
Cc1ccc(S(=O)(=O)c2cc(OC(=O)c3ccco3)ccc2OC(=O)c2ccco2)cc1 | 5 | 86* | -3 | 18 | -2 | -5 | 77*
COc1ccc(S(=O)(=O)N(C)C[C@H]2Oc3ccc(NC(=O)C4CC4)cc3C(=O)N([C@H](C)CO)C[C@@H]2C)cc1 | x | 11 | x | x | x | x | x
O=c1c2ccccc2c(C=NCCCN2CCOCC2)c(O)n1Cc1ccc2c(c1)OCO2 | -2 | 44* | -2 | 9 | -1 | 4 | 27
O=C(c1ccc(CNc2c(N3CCCC3)c(=O)c2=O)cc1)N1CC=C(c2ccccc2)CC1 | 7 | 43* | 12 | 8 | 3 | 47* | 42 | LYPLA2 confirm=52*;LYPLA2 ABPP=21
NC(=O)C1CCN(C2=C(NS(=O)(=O)c3ccccc3)C(=O)c3ccccc3C2=O)CC1 | 2 | -1 | 1 | 12 | 0 | 2 | x
COc1ccccc1-c1nc(C#N)c(N2CCN(c3ccccc3)CC2)o1 | 10 | 48* | 11 | 8 | 4 | 18 | 39
Cc1cccc2c(=O)c(C(=O)NCCc3ccccc3)c[nH]c12 | -4 | 4 | -2 | -8 | -2 | 2 | x
CCCCC1=CC2=CC(=O)C(C)(OC(=O)c3ccco3)C(=O)C2=CO1 (stereo not given) | 3 | -5 | 2 | 21 | 3 | -2 | x
O=C(c1cc(-c2cccs2)on1)N1CCN(c2ccccc2)CC1 | 2 | 4 | 2 | 6 | 3 | 22 | x
COc1ccc(OC)c2sc(N3CCc4ccccc4C3)nc12 | 16 | 21 | 4 | 11 | 2 | -5 | x
Cc1nc(-c2ccccc2)nc(-c2ccccc2)n1 | -2 | 8 | 0 | 7 | -2 | 4 | x
CC(C)=CCC/C(C)=C/CNC(=O)CC1C[C@H](C(=O)N2CCOCC2)[C@@]2(C)c3[nH]c4ccccc4c3CCN2C1=O (stereo not given in full) | x | 57* | x | x | x | x | 33
CCC(=O)N1CCN(c2ccccc2NC(=S)NC(=O)c2cccc([N+](=O)[O-])c2)CC1 | -3 | 10 | -1 | 5 | 2 | -2 | x
O=C(C[n+]1ccc(CCSc2ccc(F)cc2)cc1)c1ccccc1 | -2 | 53* | 8 | 3 | 2 | 0 | 44*
CCCCN1C(=N)N([C@@H](C)CN2CCC[C@H]2CN2C(N)=NC[C@H]2CC(C)C)C[C@H]1[C@H](C)CC | x | 47* | x | x | x | x | 41
COc1ccc(-c2noc(CCCC(=O)NC3CCCCC3)n2)cc1 | 0 | 12 | -1 | -4 | -1 | 0 | x
CC(=O)N1CCC(=NNc2nc3ccccc3[nH]2)CC1 | -39 | 54* | -2 | 2 | 4 | -6 | 6
C#CCOCCOCCOCCNc1nc(N2CCN(C(=O)CCCCCCCCCCNC(=O)[C@H]([C@@H](C)CC)n3cc(CCCCCN)nn3)CC2)nc(N2CCN(C(=O)CCCCCCCCCCNC(=O)[C@H]([C@@H](C)CC)n3cc(CCCCN=C(N)N)nn3)CC2)n1 | -16 | 63* | 11 | -6 | -7 | 57* | 57* | LYPLA2 confirm=56*
C=CCn1c(SCc2ccccc2Cl)nnc1-c1sc2nc(C)cc(C)c2c1N | 8 | 47* | 2 | 9 | 10 | -9 | 42
Nc1c(C(=O)NCc2ccc(F)cc2)c2nc3ccccc3nc2n1CCCN1CCOCC1 | 5 | 61* | -2 | -4 | 8 | 0 | 46*
SMILES | PME-1 primary | PREPL inh | LYPLA1 counter | GSTO1 counter | Fam108B inh | LYPLA2 inh | PREPL confirm | others
CN(Cc1cccs1)S(=O)(=O)c1ccc(Cl)cc1F | -4 | 7 | 1 | x | x | 1 | x
CCOC(=O)C1=C(COC(=O)/C=C/c2ccc([N+](=O)[O-])cc2)NC(=O)NC1C (stereo not given) | 1 | 11 | 3 | x | x | 5 | x
CCOC(=O)c1[nH]c2cc(OC)c(OC)cc2c1NC(=O)CN1CCN(c2ccc(OC)cc2)C(C)C1 (stereo not given) | 8 | 85* | -3 | 5 | 2 | 5 | 78*
O=C(C[n+]1cc(-c2ccc(Cl)cc2)n2c1CCCCC2)c1ccccc1 | -3 | 32 | 1 | 1 | -2 | -5 | x
CC1(OC(=O)C2CCCC2)C(=O)C=C2C=C(C3CC3)OC=C2C1=O (stereo not given) | 5 | -3 | 0 | 22 | 3 | 6 | x
C[C@]12c3[nH]c4ccccc4c3CCN1C(=O)C(CC(=O)NCCN1CCOCC1)C[C@@H]2C(=O)N1CCOCC1 (stereo not given in full) | x | 5 | x | x | x | x | x
CCOC(=O)c1c(-c2ccc(-c3ccccc3)cc2)csc1NC(=O)C1C2CCC(O2)C1C(=O)O (stereo not given) | -1 | 51* | 3 | -3 | 1 | 18 | 55*
CC(=O)Cc1nsc(NC(=O)c2ccc(COc3ccccc3)o2)n1 | -4 | 2 | -1 | -4 | 3 | 4 | x
Cc1cccc(-n2ncc3c(=O)[nH]c(SCC(=O)N4CC(=O)Nc5ccccc54)nc32)c1 | 4 | 6 | 0 | x | x | 5 | x
COc1ccc(CNS(=O)(=O)c2ccc(-n3cnnn3)c(OC)c2)cc1 | -7 | -4 | 4 | 5 | 0 | 1 | x
CC(C)(C)OC(=O)N[C@@H](Cc1c[nH]c2ccccc12)c1nnc(SCC(N)=O)o1 | 1 | 18 | 3 | -3 | -2 | 9 | x
COc1ccc(NS(=O)(=O)c2cc(NC(=O)c3cc(F)c(F)c(F)c3F)ccc2N2CCCC2)cc1 | -16 | 46* | -12 | -13 | 0 | -24 | 39
Cc1ccn2c(Nc3ccc4c(c3)OCO4)c(-c3ccccn3)nc2c1 | -3 | 77* | 2 | 7 | 1 | 8 | 67*
C=CCC[C@H](Cc1ccc(F)cc1)C(=O)OC[C@H](Cc1c[nH]c2ccccc12)NC(=O)[C@@H](CC=C)CC(=O)NCCO | x | 16 | x | x | x | x | x
O=C(COc1ccccc1[N+](=O)[O-])Nc1ccc(N2CCN(C(=O)c3cccs3)CC2)cc1 | 7 | 44* | 10 | -1 | 4 | 46* | 64* | LYPLA2 confirm=48*
CCN1CCN(c2ccc(NC(=O)COc3ccccc3Cl)cc2)CC1 | 0 | 47* | 1 | 6 | -1 | 6 | 40
